Compound activity: PubChem BioAssay, several laboratories
BH1578 lux ind – inducers of Vibrio cholerae quorum light production without autoinducers; 0.16% of 350,000 active; AID 588436; activation, % at 18.7 µM; V. cholerae BH1578 lux reporter, luminescence, 6 h; in the data active = activation mostly above about 9.7%, no sharp cut-off
Mtb FBA inh – inhibitors of M. tuberculosis fructose-bisphosphate aldolase; purified M. tuberculosis FBA, fluorescence read-out; inhibition, % at 1 µM; 2.3% of 360,000 active; AID 588726;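 note: 0% = vehicle and 100% = reference inhibitor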
Target sequence (P9WQA3 whole entry, looked up): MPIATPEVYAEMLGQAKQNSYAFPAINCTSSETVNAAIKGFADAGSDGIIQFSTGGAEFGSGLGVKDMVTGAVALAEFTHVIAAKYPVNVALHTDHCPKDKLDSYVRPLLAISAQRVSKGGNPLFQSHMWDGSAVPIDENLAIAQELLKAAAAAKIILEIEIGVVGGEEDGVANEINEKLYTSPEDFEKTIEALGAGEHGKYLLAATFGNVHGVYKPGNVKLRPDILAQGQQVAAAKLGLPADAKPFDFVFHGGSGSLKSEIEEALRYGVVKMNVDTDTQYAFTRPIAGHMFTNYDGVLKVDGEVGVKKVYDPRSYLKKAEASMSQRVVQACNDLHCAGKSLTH
Mtb BioA inh – blocks M. tuberculosis BioA enzyme activity | inhibition, % at 9.99 µM | purified M. tuberculosis BioA enzyme, plate reader | AID 602481 | 0.096% of 360,000 active; in the data active = inhibition above about 40%
GDH-TPI counter-1 – counter-screen for M. tuberculosis FBA inhibitors: GDH-TPI coupled enzymes; GDH-TPI coupled enzyme counterscreen, NADH absorbance; inhibition, % at 4.8 µM; 1.2% of 360,000 active; in the data active = inhibition above about 30%;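 note: 0% = DMSO wells and 100% = wells lacking the enzyme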
Mtb FBA inh conf – confirmation of M. tuberculosis fructose-bisphosphate aldolase inhibitors. shares compounds with Mtb FBA inh. purified M. tuberculosis FBA, fluorescence read-out. inhibition, % at 1 µM. 78% of 5,600 active;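 note: 0% = vehicle wells and 100% = reference inhibitor wells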
GDH-TPI counter-2 – inhibits GDH-TPI coupling enzymes, flagging Mtb FBA hits | inhibition, % at 1 µM | 81% of 5,600 active | shares compounds with Mtb FBA inh | AID 652141 | GDH-TPI coupled enzyme counterscreen, fluorescence; in the data active = inhibition above about 10%
GDH-TPI dose – counter-screen for M. tuberculosis FBA inhibitors: GDH-TPI dose response; shares compounds with Mtb FBA inh; GDH-TPI coupled enzyme assay, fluorescence, artifact counterscreen; 79% of 170 active; IC50, µM; AID 652145; call rule not given here
An asterisk follows results filed as active; i = inactive; / = no result given; + = active, no number. Sampled rows, rich in hits. Any-hit rate of the full collection: about 3%. Cut-off read from the data, not from the text of the source, unless noted: active = inhibition above about 27%; inactive = the rest.

SMILES	BH1578 lux ind	Mtb FBA inh	Mtb BioA inh	GDH-TPI counter-1	Mtb FBA inh conf	GDH-TPI counter-2	others
CC(C)c1cc(Cn2c3ccccc3c(=O)n2C(C)C)on1	/	103*	0	/	+	+
Cc1cc(C)c2nc(-c3cccnc3)cc(C(=O)NC(C)c3cnn(C)c3C)c2c1 (centres undefined)	i	40*	-2	6	+	169*
COC(=O)c1ccc(C(=O)OC)c(NC(=O)/C=C/C(=O)O)c1	-2	57*	0	0	52*	50*
CCCCc1nc2ccccc2c(NC(=O)CN2CCCC2)c1CCC	i	1	/	11	/	/
Cc1cc([N+](=O)[O-])nn1Cc1ccc(C(=O)N/N=C/c2ccccc2)cc1	0	0	/	7	/	/
CO[C@@H]1CN(C)C(=O)c2ccc(NS(=O)(=O)c3cn(C)cn3)cc2OC[C@@H](C)N(C)C[C@H]1C	/	/	-3	/	/	/
COc1ccc(NC(=O)CN(C)C(=O)c2cc(-c3ccc(OC)cc3)nc3ccccc23)cc1	i	35*	1	19	49*	36*
C/C(=N\Nc1ccc(Cl)c(C(=O)O)c1)c1cccc2ccccc12	i	-1	1	16	/	/
O=C(CCN1C(=O)c2cccc3cccc(c23)C1=O)NC1CCS(=O)(=O)C1 (centres undefined)	0	39*	/	30	+	+
O=C(C[C@H]1CC[C@H](NC(=O)Cc2cccnc2)[C@H](CO)O1)NCc1ccc2c(c1)OCO2	/	/	1	/	/	/
Cc1ccc(S(=O)(=O)N[C@@H]2CC[C@H](CCNC(=O)c3ccccc3F)O[C@@H]2CO)cc1	/	/	1	/	/	/
CC=Cc1ccc2n(c1=O)C[C@H]1[C@H](CO)[C@@H](C(=O)NCCC)[C@@H]2N1S(=O)(=O)c1cn(C)cn1 (mixture of isomers)	/	/	-2	/	/	/
Cc1cccc(/C=N\Nc2nnc(-c3ccccc3)c(=O)[nH]2)c1	0	-1	/	15	/	/
C/C(=N/N=C1/NC(=O)CC(C(=O)O)S1)c1ccccc1 (centres undefined)	0	0	/	21	/	/
COCc1cc(=O)n2[nH]c(C)nc2n1	0	1	-12	1	/	/
CC(C)C#Cc1cnc2c(c1)C(=O)N([C@H](C)CO)C[C@@H](C)[C@H](CN(C)Cc1ccc3c(c1)OCO3)O2	/	/	-1	/	/	/
CN(C)CC(=O)Nc1ccc2c(c1)[C@H]1C[C@H](CC(=O)N3CCc4ccccc4C3)O[C@@H](CO)[C@H]1O2	/	/	-2	/	/	/
COc1cc2[nH]c3c(=O)n(N)c(=O)[nH]c3c2cc1OC	i	34*	2	11	1	-4
COc1cc2[nH]c(=O)c(C(=O)NCCCN3CCOCC3)c(O)c2cc1OC	0	39*	/	14	29*	18*
CC(=O)N(CC(=O)Nc1nn(-c2ccccc2)nc1C(N)=O)Cc1ccccc1	-1	43*	/	2	1	-3
CO[C@H]1CN(C)C(=O)c2ccc(NS(=O)(=O)c3cn(C)cn3)cc2OC[C@H](C)NC[C@H]1C	/	/	-2	/	/	/
CC(C)NC(=O)N(C)C[C@@H]1Oc2ccc(NC(=O)Nc3ccc(F)cc3)cc2CC(=O)N([C@@H](C)CO)C[C@H]1C	/	/	0	/	/	/
N#C[C@H]1[C@@H](c2ccc(C#Cc3ccccc3F)cc2)[C@@H](CO)N1C(=O)C1CC1	/	/	1	/	/	/
O=c1oc2c(O)cccc2cc1-c1nc2ccccc2[nH]1	0	55*	0	5	142*	103*
COc1ccc(C(=O)NCCNc2nc3c(C)cccc3cc2C#N)cc1OC	i	29*	-2	-15	+	+
SMILES	BH1578 lux ind	Mtb FBA inh	Mtb BioA inh	GDH-TPI counter-1	Mtb FBA inh conf	GDH-TPI counter-2	others
CCOC(=O)c1sc2ncnc(N3CCN(c4ccc(OC)cc4)CC3)c2c1C	-1	1	0	6	/	/
COc1ccc(S(=O)(=O)N(C)C[C@H]2OCc3cn(nn3)CCCC(=O)N([C@@H](C)CO)C[C@H]2C)cc1	/	/	-1	/	/	/
COc1cccc(/C=C/c2[nH]c(=O)[nH]c(=O)c2[N+](=O)[O-])c1O	-2	-5	/	14	/	/
Cc1c(C)c2ccc(OCC(=O)NCCN3CCOCC3)cc2oc1=O	-2	97*	0	6	-6	-3
CN1CCN(C(=O)C[C@H]2CC[C@H]3[C@@H](COC[C@@H](O)CN3C(=O)Nc3ccc(Cl)cc3)O2)CC1	/	/	0	/	/	/
CNC(=O)C[C@H]1CC[C@H]2[C@@H](COc3ccc(NC(=O)c4cc(F)cc(F)c4)cc3C(=O)N2C)O1	/	/	-3	/	/	/
O=C(O)c1ccc(Nc2nc3ccccc3nc2NS(=O)(=O)c2ccc(F)cc2)cc1	0	46*	-7	33*	+	156*
CN1CCN(CCNC(=O)c2ccc3nc(-c4ccc(F)cc4)c(-c4ccc(F)cc4)nc3c2)CC1	0	58*	4	6	19	6	GDH-TPI dose=3.4*
O=C(COc1ccc2ccc(=O)oc2c1)Nc1ccc(N2CCCCC2)cc1	i	41*	1	3	+	152*
COCCNC(=O)C[C@H]1CC[C@H]2[C@@H](COC[C@H](O)CN2C(=O)Nc2ccc3c(c2)OCO3)O1	/	/	0	/	/	/
O=C1NC(c2ccccc2Cl)Nc2ccccc21 (centres undefined)	0	57*	0	-7	114*	100*
Cn1c(=O)c2cc(NC(=O)NCc3ccccc3)ccc2n1C/C=C/c1ccccc1	0	77*	1	7	99*	60*
CCN(CC)CCCNc1cc2n(c(=O)n1)CCc1cc(OC)c(OC)cc1-2	1	41*	0	17	-5	-6
COc1ccc(NC(=O)C2(C)Cc3c(-c4ccc(N(C)C)cc4)ccnc3O2)cc1OC (centres undefined)	1	29*	2	16	14	-2	GDH-TPI dose=1.2*
C[C@H](CO)N1C[C@H](C)[C@@H](CN(C)S(=O)(=O)c2cn(C)cn2)Oc2ccc(NC(=O)C3CCCCC3)cc2CC1=O	/	/	4	/	/	/
CCC(c1nnnn1CC1CCCO1)N(CCCO)Cc1cc2cccc(C)c2[nH]c1=O (centres undefined)	-1	13	-2	4	/	/
COc1ccc(C(=O)NCc2cccnc2)cc1	4	2	-2	1	/	/
C[C@@H]1CCCCO[C@@H](CN(C)C)[C@H](C)CN([C@H](C)CO)C(=O)c2cc(NC(=O)Nc3ccccc3)ccc2O1	/	/	3	/	/	/
O=C1/C(=C/c2ccncc2)SC(=S)N1Nc1ccccc1	0	-2	0	21	/	/
O=C(Nc1ccc(-c2nc3cccnc3s2)cc1)c1ccco1	-1	29*	-4	28	10	-2	GDH-TPI dose=3.1*
CCN1CCSc2ccc(C(=O)NCc3cccc(F)c3)cc21	i	49*	-1	4	+	162*
